# Results taken from PubChem BioAssay (NCATS).
# “And” between values parts separate entries of the source, which are not always exact repeats. Equal entries are not always repeated. Inconclusive results are not listed. Where a call stands in place of a potency, no number is given. The source made the active and inactive calls. Unless noted, calls come from the whole dose curve.
# Assays:
# [1] = target: Androgen receptor (Homo sapiens) (UniProt P10275); experiment: qHTS assay for small molecule antagonists of androgen receptor signaling (AID 588516; active = well fitted curve in the direction sought with a large enough effect in the signal ratio, with a control signal flat, not every such curve was filed as active; the % refers to the signal ratio)
# Procedure, shortened: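 Antagonist-mode qHTS: inhibition of R1881 (10 nM)-driven beta-lactamase expression in GripTite HEK 293 cells is measured after 16 h; values are Hill-derived IC50s normalized between R1881 and DMSO wells.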
# [2] = qHTS assay for small molecule antagonists of peroxisome proliferator-activated receptor delta signaling (AID 588535; active = well fitted inhibition curve with a large enough effect in the signal ratio, with a control signal flat, not every such curve was filed as active; the % refers to the signal ratio;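 for max response: cells co-treated with a PPAR-delta agonist as stimulator during compound exposure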); settings: HEK293T PPARd-UAS-bla, beta-lactamase FRET ratio, 18 h; 460 nm channel
# Procedure, shortened: (§1)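 Antagonist-mode qHTS using GeneBLAzer PPAR-delta-UAS-bla HEK293T cells; compound exposure 18 hrs at 37 C over a titration. Ratiometric CCF4 fluorescence at 460/530 nm; concentration-response points fitted to the Hill equation.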
# [3] = target: Peroxisome proliferator-activated receptor delta (Homo sapiens) (UniProt Q03181); experiment: as above
# Procedure, shortened: as §1
# [4] = target: Peroxisome proliferator-activated receptor gamma (Homo sapiens) (UniProt P37231); experiment: qHTS assay for small molecule agonists of peroxisome proliferator-activated receptor gamma signaling (AID 588536; active = well fitted curve in the direction sought with a large enough effect in the signal ratio, with a control signal flat, not every such curve was filed as active; the % refers to the signal ratio)
# Procedure, shortened: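 Cells were plated and held 6–6.5 h at 37 C, then compounds were added as a titration series. After a further 16 h, CCF4 dye was loaded for 2 h at room temperature and emission at 460/530 nm recorded.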
# [5] = target: Peroxisome proliferator-activated receptor gamma (Homo sapiens) (UniProt P37231); experiment: qHTS assay for small molecule antagonists of peroxisome proliferator-activated receptor gamma signaling (AID 588537; active = well fitted inhibition curve with a large enough effect in the signal ratio, with a control signal flat, not every such curve was filed as active; the % refers to the signal ratio;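 note: reporter cells co-stimulated with 50 nM rosiglitazone agonist during compound treatment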)
# Procedure, shortened: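 Cell-based beta-lactamase assay; GW9662 served as the antagonist control. Stimulation used rosiglitazone, final 50 nM, 16 h, 37 C.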
# [6] = target: Vitamin D3 receptor (Homo sapiens) (UniProt P11473); experiment: qHTS assay for small molecule antagonists of vitamin D receptor signaling (AID 588541);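 note: receptor activated by calcitriol during compound treatment; series mostly up to about 77 µM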
# Procedure, shortened: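 Antagonist-mode beta-lactamase reporter assay: HEK293T VDR-UAS-bla cells were exposed to titrated compound alongside 1-alpha,25-dihydroxyvitamin D3 at 3 nM final for 16 h. Values were normalized to the 50 nM agonist control and DMSO basal, with IC50 and efficacy from Hill equation fits.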
# [7] = target: Vitamin D3 receptor (Homo sapiens) (UniProt P11473); experiment: qHTS assay for small molecule agonists of vitamin D receptor signaling (AID 588543)
# Procedure, shortened: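 qHTS in agonist mode: compound titrations stimulate a VDR-driven β-lactamase reporter in HEK293T cells over 16 h at 37 °C. Response normalized to 50 nM 1α,25-dihydroxyvitamin D3 = 100%, DMSO = 0%; Hill fitting gives EC50 and maximal response.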
# [8] = qHTS assay for small molecule agonists of retinoid X receptor alpha signaling (AID 588544); settings: HEK293T RXRa-UAS-bla, beta-lactamase reporter, 18 h; 530 nm emission
# [9] = target: Retinoic acid receptor RXR-alpha (Homo sapiens) (UniProt P19793); experiment: as above
# [10] = qHTS assay for small molecule antagonists of retinoid X receptor alpha signaling (AID 588546; active = well fitted inhibition curve with a large enough effect in the signal ratio, with a control signal flat, not every such curve was filed as active; the % refers to the signal ratio;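 note: cells stimulated with 9-cis-retinoic acid as agonist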); settings: HEK293T RXRa-UAS-bla, beta-lactamase ratio, antagonist mode; measured here: W530 green channel, cytotoxicity proxy
# Procedure, shortened: (§2)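 Beta-lactamase reporter inhibition, read as CCF4 fluorescence ratio (ex 405, em 460/530 nm) after 2 h at RT. HEK293T UAS-bla cells, 2500/well, were stimulated with 9-cis-RA at 500 or 100 nM final alongside test compound for 18 h at 37 C.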
# [11] = target: Retinoic acid receptor RXR-alpha (Homo sapiens) (UniProt P19793); experiment: as above; settings: HEK293T RXRa-UAS-bla, beta-lactamase ratio, antagonist mode
# Procedure, shortened: as §2
# [12] = target: Thyroid hormone receptor beta (Homo sapiens) (UniProt P10828); experiment: qHTS assay for small molecule antagonists of thyroid hormone receptor beta signaling (AID 588547; active = well fitted inhibition curve with a large enough effect in the signal ratio, with a control signal flat, not every such curve was filed as active; the % refers to the signal ratio;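 note: cells stimulated with 0.4 nM T3 agonist during compound exposure; series mostly up to about 77 µM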); settings: TR-UAS-bla HEK293, beta-lactamase ratio, antagonist mode, 18 h
# Procedure, shortened: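 Inhibition of T3-driven (0.4nM final) beta-lactamase reporter activity was measured over 0.59 nM to 92 uM compound after 18 h at 37 C. The cells were GripTite HEK293 TR-UAS-bla in charcoal/dextran-stripped serum, with CCF4 ratio read-out and IC50 from Hill fits.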
# [13] = target: Voltage-gated inwardly rectifying potassium channel KCNH2 (Homo sapiens) (UniProt Q12809); experiment: qHTS Assay for Small Molecule Inhibitors of the Human hERG Channel Activity (AID 588834; active = well fitted inhibition curve with a large enough effect;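 note: lower thallium flux fluorescence means stronger hERG block; nearly all actives have a fitted effect of over 50% in size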; note: potency is the fitted concentration of half-maximal effect)
# Procedure, shortened: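 Cells were infected with hERG-BacMam virus for 4 hrs at room temperature, grown overnight, then seeded at 2000/well. After dye loading and roughly 10 min compound treatment, thallium influx was triggered and fluorescence recorded.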
# [14] = target: Luciferin 4-monooxygenase (Photinus pyralis) (UniProt P08659); experiment: Biochemical firefly luciferase enzyme assay for NPC (AID 624030; active = well fitted inhibition curve with a large enough effect;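 note: purified P. pyralis luciferase at 10 nM with luciferin and ATP substrate; series mostly up to about 59 µM; nearly all actives have a fitted effect of over 70% in size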)
# Procedure, shortened: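 Direct inhibition of firefly luciferase enzyme (10 nM final, 50 mM Tris Acetate) assessed by luminescence within 5 minutes. Percent activity scaled between DMSO and PTC124 positive control, with concentration-effect curves classified by fit quality and response.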
# [15] = target: Bile acid receptor (Homo sapiens) (UniProt Q96RI1); experiment: qHTS assay for small molecule antagonists of farnesoid X receptor signaling (AID 588526)
# Procedure, shortened: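 Beta-lactamase reporter antagonist mode: HEK293T FXR-UAS-bla cells, titrated compound, CDCA stimulation, 16 h 37 C, CCF4 dye 2 h RT. Data normalized to CDCA 50 uM and DMSO; Hill-fit IC50.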
# [16] = target: Glucocorticoid receptor (Homo sapiens) (UniProt P04150); experiment: qHTS assay for small molecule agonists of glucocorticoid receptor signaling (AID 588532; active = well fitted curve in the direction sought with a large enough effect in the signal ratio, with a control signal flat; the % refers to the signal ratio); settings: HeLa MMTV-bla, beta-lactamase ratio, agonist, 18 h; stronger effect = higher value; percent of dexamethasone control, DMSO zero
# Procedure, shortened: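 Using MMTV-bla HeLa cells in medium with 1% stripped FBS and 25 mM HEPES, compounds were titrated and incubated overnight-length (18 h). Beta-lactamase cleavage of CCF4 was quantified by dual-emission fluorescence.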
# [17] = target: Thyroid hormone receptor beta (Homo sapiens) (UniProt P10828); experiment: qHTS assay for small molecule agonists of thyroid hormone receptor beta signaling (AID 588545)
# Procedure, shortened: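 TR-UAS-bla-GripTite HEK 293 cells in medium with 2% charcoal/dextran FBS, 0.1 mM NEAA and 1 mM sodium pyruvate were treated with titrated compounds for 18 hrs at 37 C. Beta-lactamase reporter was read with CCF4 dye (ex 405, em 460/530 nm); EC50 from Hill fits.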
# Sequence of Luciferin 4-monooxygenase (Photinus pyralis) (P08659 whole entry, looked up): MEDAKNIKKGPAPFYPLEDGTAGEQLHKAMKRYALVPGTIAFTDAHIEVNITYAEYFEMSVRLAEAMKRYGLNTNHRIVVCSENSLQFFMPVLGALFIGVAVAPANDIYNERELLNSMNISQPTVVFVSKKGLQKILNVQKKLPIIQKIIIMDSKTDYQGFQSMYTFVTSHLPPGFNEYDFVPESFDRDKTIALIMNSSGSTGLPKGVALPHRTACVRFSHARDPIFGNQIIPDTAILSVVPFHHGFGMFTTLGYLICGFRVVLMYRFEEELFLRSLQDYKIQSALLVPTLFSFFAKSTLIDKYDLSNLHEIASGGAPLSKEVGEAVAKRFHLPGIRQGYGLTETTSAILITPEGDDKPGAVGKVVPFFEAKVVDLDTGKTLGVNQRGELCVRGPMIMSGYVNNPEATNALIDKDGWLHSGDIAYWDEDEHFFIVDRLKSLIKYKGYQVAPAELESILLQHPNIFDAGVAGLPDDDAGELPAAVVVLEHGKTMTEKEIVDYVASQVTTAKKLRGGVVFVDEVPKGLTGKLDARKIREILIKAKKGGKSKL
# Sequence of Vitamin D3 receptor (Homo sapiens) (P11473 whole entry, looked up): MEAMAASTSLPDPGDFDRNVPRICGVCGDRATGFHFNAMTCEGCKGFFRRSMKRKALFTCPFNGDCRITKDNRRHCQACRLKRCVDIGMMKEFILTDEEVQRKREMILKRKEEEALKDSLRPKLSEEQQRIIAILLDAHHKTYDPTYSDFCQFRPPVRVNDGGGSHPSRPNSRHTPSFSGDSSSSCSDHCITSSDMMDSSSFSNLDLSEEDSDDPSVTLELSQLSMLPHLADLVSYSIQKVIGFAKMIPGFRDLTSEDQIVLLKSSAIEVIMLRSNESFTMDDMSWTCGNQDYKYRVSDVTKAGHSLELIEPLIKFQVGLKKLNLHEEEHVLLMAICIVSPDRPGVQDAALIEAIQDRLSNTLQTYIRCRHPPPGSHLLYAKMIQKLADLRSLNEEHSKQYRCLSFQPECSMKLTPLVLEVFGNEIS
# Sequence of Peroxisome proliferator-activated receptor gamma (Homo sapiens) (P37231 whole entry, looked up): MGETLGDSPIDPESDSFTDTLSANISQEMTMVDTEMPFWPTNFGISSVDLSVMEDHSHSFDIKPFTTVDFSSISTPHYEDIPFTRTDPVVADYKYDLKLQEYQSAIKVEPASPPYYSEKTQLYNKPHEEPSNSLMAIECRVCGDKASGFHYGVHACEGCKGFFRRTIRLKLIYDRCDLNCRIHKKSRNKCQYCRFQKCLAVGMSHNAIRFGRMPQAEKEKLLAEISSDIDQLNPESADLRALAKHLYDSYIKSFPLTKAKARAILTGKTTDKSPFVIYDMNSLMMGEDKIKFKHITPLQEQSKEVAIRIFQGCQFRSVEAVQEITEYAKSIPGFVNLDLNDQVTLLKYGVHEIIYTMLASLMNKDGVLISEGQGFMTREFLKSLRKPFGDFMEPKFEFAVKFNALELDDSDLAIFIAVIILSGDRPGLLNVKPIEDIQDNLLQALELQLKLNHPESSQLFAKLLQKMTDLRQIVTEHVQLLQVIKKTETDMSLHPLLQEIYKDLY
# Sequence of Voltage-gated inwardly rectifying potassium channel KCNH2 (Homo sapiens) (Q12809 whole entry, looked up): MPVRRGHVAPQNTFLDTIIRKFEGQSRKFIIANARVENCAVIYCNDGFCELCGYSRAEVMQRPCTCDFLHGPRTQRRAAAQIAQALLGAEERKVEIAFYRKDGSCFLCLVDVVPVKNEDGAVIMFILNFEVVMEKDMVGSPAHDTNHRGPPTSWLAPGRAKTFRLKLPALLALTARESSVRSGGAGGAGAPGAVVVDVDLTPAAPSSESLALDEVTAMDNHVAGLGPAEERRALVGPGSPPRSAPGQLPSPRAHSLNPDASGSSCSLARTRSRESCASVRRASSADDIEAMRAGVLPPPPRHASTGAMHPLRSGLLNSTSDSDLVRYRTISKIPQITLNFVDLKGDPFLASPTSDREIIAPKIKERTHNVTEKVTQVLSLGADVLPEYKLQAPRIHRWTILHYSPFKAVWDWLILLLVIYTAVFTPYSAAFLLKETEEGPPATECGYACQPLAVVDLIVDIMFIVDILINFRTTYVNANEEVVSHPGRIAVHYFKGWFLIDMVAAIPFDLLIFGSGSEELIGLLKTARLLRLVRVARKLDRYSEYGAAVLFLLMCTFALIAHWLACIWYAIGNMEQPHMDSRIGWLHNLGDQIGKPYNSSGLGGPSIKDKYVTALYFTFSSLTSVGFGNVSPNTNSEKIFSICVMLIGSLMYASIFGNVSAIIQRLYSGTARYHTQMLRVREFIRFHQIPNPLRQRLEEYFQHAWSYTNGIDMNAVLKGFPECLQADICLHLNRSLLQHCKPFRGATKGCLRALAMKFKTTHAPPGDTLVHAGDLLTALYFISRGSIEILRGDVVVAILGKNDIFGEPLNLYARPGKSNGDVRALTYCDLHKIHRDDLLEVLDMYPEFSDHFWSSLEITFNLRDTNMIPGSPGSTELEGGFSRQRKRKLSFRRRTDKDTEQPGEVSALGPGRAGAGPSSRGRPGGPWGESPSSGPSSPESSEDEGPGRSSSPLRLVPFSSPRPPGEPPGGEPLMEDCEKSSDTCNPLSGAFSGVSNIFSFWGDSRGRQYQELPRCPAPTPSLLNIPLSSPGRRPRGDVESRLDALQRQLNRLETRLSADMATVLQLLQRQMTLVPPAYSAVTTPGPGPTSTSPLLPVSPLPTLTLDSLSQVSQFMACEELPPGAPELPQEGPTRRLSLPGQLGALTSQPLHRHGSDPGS
# Sequence of Retinoic acid receptor RXR-alpha (Homo sapiens) (P19793 whole entry, looked up): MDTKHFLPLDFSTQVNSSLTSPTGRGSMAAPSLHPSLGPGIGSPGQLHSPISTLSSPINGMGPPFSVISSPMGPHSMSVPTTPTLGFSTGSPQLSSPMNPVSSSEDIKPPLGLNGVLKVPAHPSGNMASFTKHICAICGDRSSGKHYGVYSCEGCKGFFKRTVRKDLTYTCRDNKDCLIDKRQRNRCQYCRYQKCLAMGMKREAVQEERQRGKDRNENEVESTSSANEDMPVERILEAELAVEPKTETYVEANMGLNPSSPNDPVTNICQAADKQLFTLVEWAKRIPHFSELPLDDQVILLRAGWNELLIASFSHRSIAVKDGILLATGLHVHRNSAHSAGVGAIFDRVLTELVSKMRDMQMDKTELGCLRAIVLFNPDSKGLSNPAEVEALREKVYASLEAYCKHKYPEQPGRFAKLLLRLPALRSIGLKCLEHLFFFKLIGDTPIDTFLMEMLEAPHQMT
# Sequence of Androgen receptor (Homo sapiens) (P10275 whole entry, looked up): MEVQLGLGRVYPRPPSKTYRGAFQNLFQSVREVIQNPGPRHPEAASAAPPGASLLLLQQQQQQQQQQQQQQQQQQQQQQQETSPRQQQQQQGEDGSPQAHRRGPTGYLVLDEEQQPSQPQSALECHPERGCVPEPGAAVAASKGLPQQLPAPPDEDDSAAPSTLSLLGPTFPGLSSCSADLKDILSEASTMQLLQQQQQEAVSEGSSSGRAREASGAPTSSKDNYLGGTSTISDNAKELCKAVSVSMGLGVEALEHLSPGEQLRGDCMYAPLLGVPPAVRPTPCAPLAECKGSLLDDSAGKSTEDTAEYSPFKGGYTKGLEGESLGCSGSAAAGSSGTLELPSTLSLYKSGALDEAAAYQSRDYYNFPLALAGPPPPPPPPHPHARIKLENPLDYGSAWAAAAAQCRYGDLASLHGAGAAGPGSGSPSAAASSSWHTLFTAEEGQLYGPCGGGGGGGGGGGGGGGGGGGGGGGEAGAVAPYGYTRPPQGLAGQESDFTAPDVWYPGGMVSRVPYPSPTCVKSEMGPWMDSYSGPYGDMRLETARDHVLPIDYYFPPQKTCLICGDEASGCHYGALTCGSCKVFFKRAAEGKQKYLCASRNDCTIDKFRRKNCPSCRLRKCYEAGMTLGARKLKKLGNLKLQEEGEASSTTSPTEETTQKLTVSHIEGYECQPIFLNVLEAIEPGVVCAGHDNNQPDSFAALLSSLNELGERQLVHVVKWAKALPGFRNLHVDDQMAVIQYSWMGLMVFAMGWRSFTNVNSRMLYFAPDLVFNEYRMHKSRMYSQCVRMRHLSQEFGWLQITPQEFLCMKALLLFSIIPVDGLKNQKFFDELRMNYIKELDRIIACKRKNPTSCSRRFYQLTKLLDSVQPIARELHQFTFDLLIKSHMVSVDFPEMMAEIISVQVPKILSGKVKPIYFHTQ
# Sequence of Peroxisome proliferator-activated receptor delta (Homo sapiens) (Q03181 whole entry, looked up): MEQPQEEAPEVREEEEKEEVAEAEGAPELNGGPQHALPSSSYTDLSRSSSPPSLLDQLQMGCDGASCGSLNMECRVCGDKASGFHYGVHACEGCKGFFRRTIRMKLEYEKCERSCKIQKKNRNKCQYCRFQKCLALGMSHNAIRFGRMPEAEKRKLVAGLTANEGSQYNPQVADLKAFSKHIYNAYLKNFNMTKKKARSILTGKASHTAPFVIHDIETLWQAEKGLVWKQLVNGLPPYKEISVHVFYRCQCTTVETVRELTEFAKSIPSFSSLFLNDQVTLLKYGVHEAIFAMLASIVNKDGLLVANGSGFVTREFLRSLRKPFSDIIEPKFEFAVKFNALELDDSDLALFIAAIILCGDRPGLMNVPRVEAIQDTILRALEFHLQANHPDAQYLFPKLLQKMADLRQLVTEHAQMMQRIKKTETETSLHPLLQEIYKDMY
# Sequence of Thyroid hormone receptor beta (Homo sapiens) (P10828 whole entry, looked up): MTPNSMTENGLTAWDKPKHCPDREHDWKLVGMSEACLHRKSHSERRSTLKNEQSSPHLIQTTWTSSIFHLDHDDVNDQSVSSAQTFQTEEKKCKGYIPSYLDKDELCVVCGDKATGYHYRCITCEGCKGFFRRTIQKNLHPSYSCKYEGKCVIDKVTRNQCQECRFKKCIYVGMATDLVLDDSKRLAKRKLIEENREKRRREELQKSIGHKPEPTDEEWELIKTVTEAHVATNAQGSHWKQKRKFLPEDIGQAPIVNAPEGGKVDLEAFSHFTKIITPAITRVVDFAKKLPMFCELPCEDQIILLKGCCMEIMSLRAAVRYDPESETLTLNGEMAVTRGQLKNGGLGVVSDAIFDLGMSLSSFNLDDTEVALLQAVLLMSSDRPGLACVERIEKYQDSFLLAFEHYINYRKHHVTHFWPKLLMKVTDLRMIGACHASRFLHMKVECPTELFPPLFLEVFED
SMILES,outcome [1],max response [2],outcome [3],outcome [4],outcome [5],outcome [6],outcome [7],max response [8],Potency [9],max response [10],max response [11],activity change % (negative = inhibition) [12],Potency [13],Potency [14],outcome [15],activation [16],outcome [17]
CC(C)C(C)(C)C(C)(C)C(C)(C)S,inactive,5.05% and 21.4%,inactive,inactive,inactive,inactive,inactive,-6.07% and -23.3%,inactive,-12% and -14.7%,11.7% (inactive) and -0.658% (inactive),1.2% (inactive) and -6.79% (inactive),inactive,inactive,,,
COC(=O)c1c(Cl)c(Cl)c(C(=O)OC)c(Cl)c1Cl,,-8.5%,inactive,,inactive,inactive,inactive,-4.07%,inactive,-11.5%,4.25% (inactive),3.31% (inactive),,inactive,inactive,-1.01% (inactive),inactive
CN(C)c1cc2c(Nc3ccc4c(cnn4Cc4ccccc4)c3)ncnc2cn1,,,,,,,,,,,,,inactive,,,,
Brc1ccccc1-c1ccccc1,,,,,,inactive,inactive,10.3%,inactive,1.21%,-2.01% (inactive),-16.6% (inactive),,inactive,,8.87% (inactive),inactive
Cc1ncc(CO)c(CO)c1O,,15.2%,inactive,inactive,inactive,inactive,inactive,-11.9%,inactive,-0.0047%,7.42% (inactive),,,inactive,inactive,,
OCCOCCN1CCN(C(c2ccccc2)c2ccc(Cl)cc2)CC1 (configuration not stated),,,,inactive,inactive,inactive,inactive,11.6%,inactive,2.38%,-14.3% (inactive),-10.5% (inactive),,inactive,,,inactive
COc1ccccc1N1CCN(CCN2C(=O)CC3(CCCC3)CC2=O)CC1,,,,,,,,,,,,,1120 nM (active),,,,
OCc1c[nH]c2ccccc12,inactive,,,inactive,,inactive,inactive,1.88%,inactive,2.29%,-2.51% (inactive),13% (inactive),inactive,,inactive,,inactive
C[C@]12CCC(=O)C=C1CC[C@@H]1[C@@H]2[C@@H](O)C[C@@]2(C)[C@H]1CC[C@]2(O)C(=O)COC(=O)CCC(=O)O,,,,,,,,,,,,,inactive,inactive,,,
CCCC(=O)c1cc(O)c(O)cc1O,,14.6%,inactive,inactive,inactive,inactive,inactive,11.4%,inactive,4.85%,15.9% (inactive),-21% (inactive),inactive,,inactive,7.26% (inactive),inactive
